# In PubChem BioAssay AID1347417 (National Center for Advancing Translational Sciences (NCATS), 2020):
# Screen size: about 120,000 compounds; about 5,300 (4.4%) were called active. Entries that show only a call come without a potency. About 22% were inconclusive and are not listed. Calls come from the whole dose curve; as a rule, active = well fitted inhibition curve with a large enough effect; inconclusive = small, poorly fitted or top-dose-only effect; inactive = no such curve, though single readings can be large or run the other way. For the sample, actives were picked, then their nearest neighbours and some compounds at random.
# Test: qHTS Primary assay for Inhibitors of Plasmodium falciparum Dd2 growth in vitro; note: nearly all actives have a fitted effect of over 65% in size
# Settings: P. falciparum Dd2 growth, SYBR Green, 72 h; series mostly up to 28.9 µM
# Procedure, shortened: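 Readout: SYBR Green fluorescence, 485 nm excitation, 535 nm emission, after ~16 h lysis at 37C. Before that, Dd2-infected red cells (2.5% hematocrit) grew 72 h with compound, 29 uM top final concentration.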
# Potency is the fitted concentration of half-maximal effect.
row,Compound,Potency
1,CCc1noc(C)c1C(=O)N1CC[C@@H](NC(=O)c2ccccn2)[C@H](O)C1,inactive
2,Cc1c(Cl)cccc1NC(=O)C1CCCN(C(=O)c2cnn(-c3ccccc3)c2-n2cccc2)C1 (stereo not drawn),inactive
3,CCn1cnnc1CC1CCN(C(=O)C2CCN(Cc3nc(-c4cccc(C)c4)oc3C)CC2)CC1,3.16 µM (active)
4,CCc1cc(=O)n(CC(=O)Nc2cccc(C(C)=O)c2)c(-c2ccccc2)n1,inactive
5,CSc1ccc(C2c3c(oc4ccccc4c3=O)C(=O)N2CCCN2CCOCC2)cc1 (stereo not drawn),inactive
6,COc1cc(Nc2nc(-c3ccc(OC)c(OC)c3)nc3ccccc23)cc(OC)c1,8.91 µM (active)
7,COc1ccccc1CN1CC[C@H](CNC(C)=O)[C@H](N(C)C)C1,inactive
8,COCCN1C(=O)c2ccccc2C(C(=O)NC2CCCCCC2)C12CCCCC2 (stereo not drawn),inactive
9,Cc1nc2c(c(C)nn2-c2ccccc2)c(C)c1CCC(=O)NCCc1ccc(Cl)cc1,inactive
10,COC1CCN(C(=O)c2c(-c3cnn(C)c3NCc3cccnc3)noc2C)CC1,inactive
11,CC(=O)NCC(=O)N1Cc2ccccc2CC2(CCCN2Cc2cccnc2)C1 (stereo not drawn),inactive
12,CC1=C[C@@H](CC#N)[C@H](C(C)C)C[C@H]1CC(=O)N1CCN(C)CC1,inactive
13,C[S+](=O)([O-])N1CC2ON=C(C(=O)O)C2C1 (stereo not drawn),inactive
14,Cc1cc(C)cc(-n2ccnc2SCC(=O)Nc2nc3ccccc3s2)c1,inactive
15,c1cc(-c2ccsc2)n2nc(C3CCCO3)nc2n1 (stereo not drawn),inactive
16,COc1ccc(CCNC(=O)c2ccc3c(c2)nc(C)n3-c2ccc(Br)cc2)cc1OC,inactive
17,CC(C)S(=O)(=O)c1oc(-c2ccc(F)cc2)nc1S(=O)(=O)c1ccc(F)cc1,11.2 µM (active)
18,COCc1nc(CCNC(=O)CCc2ccccc2)no1,inactive
19,O=C(O)CN1CC2(CCC1=O)CCN(C(=O)C1CNC(=O)C1)CC2 (stereo not drawn),inactive
20,CC(C)(C)C(=O)N1CC[C@@H](CC(=O)O)[C@@H](CCN2CCN(c3cccc(C(F)(F)F)c3)CC2)C1,inactive
21,CCN(CCCNC(=O)c1nnn2cc(-c3ccccc3)[nH]c(=O)c12)c1ccccc1,8.91 µM (active)
22,CCC(C)N1Cc2cc(NC(=O)c3ccc([N+](=O)[O-])cc3)ccc2OCC1=O (stereo not drawn),inactive
23,CN1c2cc(C(=O)Nc3ccc(F)c(F)c3)ccc2C(=O)N2CCCCCC21 (stereo not drawn),inactive
24,Cc1nn(C)cc1CN(C)C(=O)C1CN(S(=O)(=O)c2cccnc2)CC12CCCCC2 (stereo not drawn),inactive

row,Compound,Potency
1,CC(C)c1noc(-c2cccn3c(CNC(=O)c4ccc(C(C)(C)C)cc4)nnc23)n1,inactive
2,CN(C1CCc2nn(C)c(=O)n2CC1)S(=O)(=O)c1ccc2c(c1)OCCO2 (stereo not drawn),inactive
3,Cc1noc(C)c1-c1cc2cc(CNC3CCOCC3)oc2c(NC2CCN(C)CC2)n1,inactive
4,Cc1cc(C[C@@H]2COC[C@@H]2NC(=O)c2ccc3nc(C)[nH]c3c2)on1,inactive
5,COc1ccc2c(c1)c(=O)c(C(=O)c1ccccc1)cn2CC(=O)Nc1ccc2c(c1)OCCO2,inactive
6,CCn1cc(S(=O)(=O)N2CC[C@H]3C(=O)NCCCCCCN(Cc4ccncc4)[C@@H]3C2)cn1,inactive
7,O=C1Nc2ccccc2CC12CCCN2Cc1ccccc1 (stereo not drawn),10 µM (active)
8,CCc1cccc(NC(=O)c2cnc(N3CCOCC3)c3ccccc23)c1,inactive
9,COc1cccc(CNCc2c(C(=O)O)n(Cc3ccc(C)cc3)c3cc(C)ccc23)c1OC,10 µM (active)
10,COc1cccc(C2Cn3nnc(-c4nc(-c5ccccc5F)no4)c3CO2)c1 (stereo not drawn),inactive
11,Cc1nc(-c2c3n(c(=O)n(Cc4ccc(Br)cc4)c2=O)CCCCC3)no1,inactive
12,O=C(NC1CCN(c2cc(-c3ccc(Cl)cc3)[nH]n2)CC1)c1ccccc1F,inactive
13,Cc1noc(-c2cn(C3CCN(C(=O)c4ccoc4)CC3)nn2)n1,inactive
14,O=C1CC(c2ccccc2)N(Cc2cn[nH]c2-c2ccc(F)cc2)CCCCCN1 (stereo not drawn),8.91 µM (active)
15,Cc1cnc(C)c(N2CCN(C(=O)[C@H]3CC[C@@H](N)C3)CC2)n1,inactive
16,CCCCCC(=O)Nc1nc2c(s1)C[C@@H]1[C@](C)(CO)[C@H](O)CC[C@@]1(C)[C@@H]2CC(=O)N1CCC(C(N)=O)CC1,inactive
17,CC(C)c1cc(C(=O)NCc2cccnc2Oc2ccc(F)cc2F)on1,inactive
18,COC[C@@H]1CN(Cc2cnn(C)c2C)C[C@H]1c1nc(C2CC2)no1,inactive
19,N#Cc1ccc(CN2CCC3(Cc4ccccc4NC3=O)C2)cc1 (stereo not drawn),inactive
20,CCCNC(=O)C(NC(=O)c1ccc(OC)cc1)C1CCN(C(=O)c2ccc3c(c2)OCO3)CC1 (stereo not drawn),inactive
21,Cc1cc(N2CCN(c3cccc(C(F)(F)F)c3)CC2)n2nc(-c3ccccc3)nc2n1,inactive
22,Cn1ncc(N2CCC(C(=O)N3CC=C(c4ccccc4)CC3)C2)cc1=O (stereo not drawn),inactive
23,CCN1C(=O)COC[C@@H]1C(O)c1ccc(NC(=O)Cc2ccc(OC)cc2)cc1 (stereo partly drawn),inactive
24,O=c1c2cccnc2n(Cc2cccc(F)c2)c(=O)n1Cc1ccccc1Cl,12.6 µM (active)

row,Compound,Potency
1,CN1CC2(CCN(Cc3cn[nH]c3-c3ccccc3)CC2)CC1C(=O)N1CCOCC1 (stereo not drawn),inactive
2,COc1ccc(N2CC(c3noc(-c4ccc(C(C)(C)C)cc4)n3)CC2=O)cc1 (stereo not drawn),inactive
3,Cc1ccc(N2Cc3c(NCCCOC(C)C)ncnc3N(C)CC2=O)cc1,inactive
4,CCCNC(=O)CCC1CCN(C(=O)c2ccc(C)cc2)CC1,inactive
5,Cn1ccnc1C(=O)N1CCCCCCNC(=O)[C@@H]2CCCC[C@@H]21,inactive
6,O=C(c1cnc[nH]1)N1C[C@@H](COCC2CC2)[C@H](c2ccccn2)C1,inactive
7,CC1=C[C@@H](CNC(=O)NC(C)C)[C@H](C(C)C)C[C@H]1Cc1nnc(-c2ccncc2)o1,inactive
8,CC(=O)Nc1ccc2nc(SCCOc3cc(C)cc(C)c3)sc2c1,inactive
9,Cc1ccc(F)c(OCC(=O)c2ccc3c(c2)N(CCCC(=O)NCC2CCCO2)C(=O)CO3)c1 (stereo not drawn),inactive
10,O=C(Nc1ccccc1)N1CCc2nc(-c3ccccc3)nc(-c3ccc(Cl)cc3)c2C1,10 µM (active)
11,CCCS(=O)(=O)N1CC[C@H]2C(=O)NCCCCCCN(Cc3ccncc3)[C@@H]2C1,inactive
12,Cc1cccc(C)c1-n1ncc(C(=O)NCCCN2CCCCC2)c1C1CCN(C(=O)OC(C)(C)C)CC1,8.91 µM (active)
13,CC(=O)N(C1CC1)C1CCOC2(CCN(C(=O)CCc3ccccc3)CC2)C1 (stereo not drawn),inactive
14,CCc1ccc(CNCc2c(C(=O)O)n(Cc3ccc(F)cc3Cl)c3cc(OC)ccc23)cc1,inactive
15,O=C(NCCc1ccccc1)N1CCCCCC1CN1CCOCC1 (stereo not drawn),7.94 µM (active)
16,CC1(C)[C@H](Cc2cc(-c3ccccc3)on2)C[C@@H]1NS(C)(=O)=O,inactive
17,COc1ccc(NC(=O)Cn2ccn3nc(-c4ccc(F)cc4)c(CO)c3c2=O)c(OC)c1,inactive
18,O=C(c1ccccc1F)N1CCCC2(C1)C(=NC1CCCCC1)NC(=O)N2c1cc(F)cc(F)c1 (stereo not drawn),inactive
19,COc1ccc(OC)c(S(=O)(=O)N2CCCCCCNC(=O)CC2c2ccccc2)c1 (stereo not drawn),inactive
20,O=C(NCCc1ccc(Cl)cc1)c1ccc2nccn2c1,inactive
21,FC(F)(F)c1cccc(-c2cc(C3=CCOCC3)c3cncn3c2)c1,14.1 µM (active)
22,Cc1nn2c(c1-c1ccnn1C(C)C)N(C(=O)c1ccc(Oc3ccccc3)cc1)CCC2,inactive
23,CCc1nc2nc(C)cc(Nc3ccc(F)c(Cl)c3)n2n1,3.55 µM (active)
24,Cc1ccc(C2(O)CCN(C(=O)c3ccccc3-c3nn[nH]n3)CC2)nc1,inactive

row,Compound,Potency
1,O=C1COc2ccc(-c3cncnc3)nc2CN1Cc1ccc(F)cc1,inactive
2,CCc1nc2c(c(-c3ccc(Cl)cc3)n1)CN(CCC(C)C)CC2,7.94 µM (active)
3,Cc1cccc(-n2ncc(C(=O)N3CCC(C)CC3)c2C2CCN(C(=O)OC(C)(C)C)CC2)c1,inactive
4,COC(=O)[C@@H]1Cc2c([nH]c3ccccc23)[C@H]2C[C@@H](NCCN3CCOCC3)C[C@@H](c3ccccc3F)N21,inactive
5,CS(=O)(=O)Cc1ccc(-c2cccc(OCc3ccccc3F)c2)nc1,inactive
6,COc1ccc(CC(=O)NC[C@@H]2C=C(C)[C@H](Cc3nc4ccncc4[nH]3)C[C@H]2C(C)C)cc1,inactive
7,CCOc1ccccc1CNC(=O)c1ccc2c(c1)nc1n2CCC(C)C1 (stereo not drawn),inactive
8,Cc1cnc(CCNC(=O)c2cn(C)cn2)n1C1CC1,inactive
9,CC(C)c1nc(CNC(=O)c2ccc(N(C)C)nc2)no1,inactive
10,CS(=O)(=O)N(C1CCOCC1)C1CCN(C(=O)CC2CCCC2)CC1,inactive
11,O=C1OC[C@@H]2CCN(Cc3ccncc3)Cc3ccc(F)cc3N12,inactive
12,O=C(NC1CCCCCC1)c1ccc2c(c1)CC(=O)N2Cc1cccc(F)c1,inactive
13,O=C(c1ccco1)N1CCC2(CC1)CC(N(Cc1ccccc1)C1CC1)CCO2 (stereo not drawn),4.47 µM (active)
14,COc1ccc(C(=O)N2CCCC3(C2)C(=NC2CCCC2)NC(=O)N3c2cc(F)cc(F)c2)cc1 (stereo not drawn),inactive
15,COc1cc(OC)c(NC(=O)Cn2ccn3nc(-c4ccccc4)c(CO)c3c2=O)cc1Cl,inactive
16,Cc1nn2c(c1-c1ccccc1Oc1ccccc1)N(C(=O)C(C)C)CCC2,10 µM (active)
17,O=C1CC(c2ccccc2)N(C(=O)CNC(=O)c2cnccn2)CCCCCCN1 (stereo not drawn),inactive
18,O=C(C1CCCC1)N1Cc2ccccc2CC2(CCCCN2CC2CCNCC2)C1 (stereo not drawn),5.01 µM (active)
19,CC1(C)[C@H](Cc2cc(CCO)on2)C[C@@H]1NCC1CC1,inactive
20,CCOC(=O)C1CCN(C(=O)C2(c3ccc(NS(C)(=O)=O)cc3)CCCCC2)CC1,inactive
21,COc1ccc(C2CC(=O)N(Cc3ccccc3C)c3c2c(C)nn3-c2nc(C)cc(C)n2)c(OC)c1 (stereo not drawn),10 µM (active)
